# Experimental data reported in PubChem BioAssay (NCI).
# The panel holds about 83,000 compounds, 20% with a hit somewhere; the sample as a whole holds those more often.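 Values shown are percent growth following 48 h exposure of cells in 96-well plates to a single concentration of compound; below 10 was considered active.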 Unmarked numbers belong to inactive results. Activity calls are given as the source filed them.
# System: K-562 leukemia
# Assay: NCI-60 one-dose screen, 48 h (100 = growth as untreated, 0 = no growth, -100 = all killed)
# Conditions: 10 µM unless noted
row,SMILES,growth
1,O=C(CSc1nc2ccccc2c(=O)[nH]1)NCCN1CCCCC1,98.9%
2,N#Cc1c(-c2ccccc2Cl)cc(-c2c[nH]c3ccccc23)[nH]c1=O,20%
3,CCCCSc1nc(Nc2ccc(C(C)=O)cc2)c(C#N)c(-c2ccc(OC)cc2)n1,69.6%
4,N/C(=N\c1nc2ccccc2s1)NC(=O)NCCCCCCO,23.4%
5,O=C(NNc1ccccc1)n1c(=O)c2ccccc2c(=O)n1-c1ccccc1,45.8%
6,CC(=O)Oc1ccccc1C(=O)[Se]CC(=O)Nc1cccc(C(F)(F)F)c1,18.6%
7,COc1ccc(Cc2nn(CC(=O)N/N=C/c3ccc(F)cc3)c(=O)c3c(C)noc23)cc1,70.1%
8,COc1ccc(C(=O)/C=C/c2ccc(Oc3nc(Nc4ccc(F)cc4)nc(N(C)C)n3)c(OC)c2)cc1,26.4%
9,O=C(N/N=C/c1ccc(-c2ccc(O)cc2)o1)c1[nH]c2ccc(Br)cc2c1-c1ccccc1,1.64% (active)
10,CC(=O)OC[C@@]1(C)C2CC[C@]3(C)C(CC=C4C5CC(C)(C)CC[C@]5(C(=O)Nc5ccc(Br)cc5)CC[C@]43C)[C@@]2(C)C[C@@H](OC(C)=O)[C@@H]1OC(C)=O (stereo partly drawn),19.2%
11,Cc1ccc(-n2c(-c3cc4ccccc4nc3Cl)noc2=O)cc1,30.6%
12,O=c1cc(-c2ccccc2)oc2cc(OCCCC[P+](c3ccccc3)(c3ccccc3)c3ccccc3)cc(O)c12,-24.1% (active)
13,Cc1ccc(Cc2cnc(NC(=O)c3ccc(/C=C4\SC(=S)N(C)C4=O)cc3)s2)cc1,23.3%
14,C=C1CC[C@@H]2[C@]3(C)COC(c4cn[nH]c4-c4ccc(OC)cc4)O[C@@H]3CC[C@@]2(C)[C@@H]1C/C=C1/C(=O)OCC1O (stereo partly drawn),-31.2% (active)
15,Cc1ccc(/C=C/c2n(Cc3ccc4ccccc4c3)c3ccccc3[n+]2Cc2ccc3ccccc3c2)cc1,-25.6% (active)
16,Cc1c(C(=O)NNC(=O)c2ccc(Cl)cc2)nnn1-c1ccc(Br)cc1,91.3%
17,CC(=O)Nc1cccc(Nc2nc(NCc3ccccc3)c3ccccc3n2)c1,-59% (active)

row,SMILES,growth
1,C[C@H](Nc1nc(NCCc2ccccc2)nc2ccccc12)c1ccccc1,-43.9% (active)
2,Cc1c(C(=O)NNC(=O)Nc2ccc(Cl)cc2)nnn1-c1ccc(Br)cc1,92.2%
3,O=c1oc2ccccc2cc1-c1csc(N=Nc2c(O)[nH]c3ccc(Cl)cc23)n1,104%
4,O=c1c2ccccc2nc(-c2ccccc2)n1/N=C/c1ccc2ccccc2c1,26.7%
5,CN(C)c1nc(NCCNS(=O)(=O)c2ccc(C3=Nc4c(N)nc(N)nc4NC(c4ccccc4)C3)cc2)nc(Nc2ccc(F)cc2)n1 (stereo not drawn),7.64% (active)
6,O=C(O)c1cccc(-c2ccc(/C=N/NC(=O)c3[nH]c4ccc(Br)cc4c3-c3ccccc3)o2)c1,65.8%
7,Cc1ccc2c(N)c(C(=O)Nc3ccc(OC(F)(F)F)cc3)sc2n1,9.66% (active)
8,COc1cc(/C=C/C(=O)c2nnn(-c3ccc(Cl)cc3)c2C)cc(OC)c1OC,3.43% (active)
9,N#Cc1ccc(C(=O)Nn2c(N)cc3ccccc3c2=O)cc1,89.6%
10,COc1cc(-c2ccc(/C=N/NC(=O)c3[nH]c4ccc(Br)cc4c3-c3ccccc3)s2)cc(OC)c1OC,89.6%
11,N#Cc1c(-c2ccc(Br)cc2)nc2n[nH]c(-c3ccc(Br)cc3)c2c1-c1ccc(F)cc1,76.4%
12,Cn1nc(C(F)(F)F)cc1-c1cc(Cl)c(COc2ccc(Cl)cc2)c(-c2ccc(Cl)c(C(F)(F)F)c2)c1O,1.2% (active)
13,CC1=C(C(=O)OCc2ccccc2)C(c2c(O)cc(O)cc2O)n2c(nc3ccccc32)N1 (stereo not drawn),17.4%
14,Cc1ncsc1-c1ccc(CNC(=O)[C@@H]2C[C@@H](O)CN2C(=O)[C@@H](NC(=O)C2(F)CC2)C(C)(C)C)c(OCCOCCOCCOCCOc2nc(Nc3cc(S(C)(=O)=O)ccc3N[C@@H](c3cccc4c3OC(F)(F)O4)c3ncccc3Cl)nc(N3CCNCC3)n2)c1,23.1%
15,N#Cc1c(-c2ccc(Cl)cc2)nc2n[nH]c(-c3ccc(Cl)cc3)c2c1-c1cccs1,16.9%
16,COc1cccc(-c2c(C#N)c(-c3ccc(Cl)cc3)nc3n[nH]c(-c4ccc(Cl)cc4)c23)c1,5.73% (active)
